# From PubChem BioAssay
# AMA1-RON2 inh = inhibitors of Plasmodium falciparum AMA1-RON2 interaction. 360,000 compounds, 0.2% hits. Potency, µM (series often up to 58.2 µM), usual class: inhibitors. AlphaScreen AMA1-biotinylated RON2 peptide binding; note: nearly all actives have a fitted effect of over 45% in size
#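 AMA1 (3D7) with his tag at 25 nM final met compounds first, then biotinylated RON2 peptide at 25 nM; detection used donor plus acceptor beads, 10 µg/mL apiece, read by AlphaScreen after 30 min at room temperature.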
# AmpC detergent = AmpC beta-lactamase inhibition with detergent present; P00811; AmpC hydrolysis of nitrocefin, absorbance 480 nm, 0.01% Triton; Potency, µM (series often up to 114 µM), actives largely listed as inhibitors; 370,000 compounds, 0.041% hits; AID 485294; note: nearly all actives have a fitted effect of over 25% in size
# Target sequence (P00811 whole entry, looked up): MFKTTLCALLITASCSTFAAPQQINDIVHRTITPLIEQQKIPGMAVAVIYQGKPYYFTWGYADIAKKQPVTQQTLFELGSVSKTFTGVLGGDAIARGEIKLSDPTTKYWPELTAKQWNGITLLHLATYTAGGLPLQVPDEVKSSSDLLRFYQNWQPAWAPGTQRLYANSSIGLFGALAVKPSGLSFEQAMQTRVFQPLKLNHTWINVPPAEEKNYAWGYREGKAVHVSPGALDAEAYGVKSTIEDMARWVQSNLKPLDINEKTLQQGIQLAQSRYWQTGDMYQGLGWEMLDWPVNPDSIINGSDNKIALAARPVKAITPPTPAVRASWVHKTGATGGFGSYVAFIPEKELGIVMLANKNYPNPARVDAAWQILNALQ
#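 AmpC (5.3 nM in the dispensed reagent) in 20 mM phosphate pH 7.0 with 0.01% (detergent screen) or 0.0001% Triton X-100 was preincubated with compounds for 15 min at room temperature. Nitrocefin was then added from an 800 uM solution, and hydrolysis was followed at 480 nm.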
# Pf growth 48h = inhibits P. falciparum growth in the first generation, 48 h | Potency, µM (doses to about 28.7 µM), most hits filed as inhibitors | AID 504832 | P. falciparum luciferase growth in erythrocytes, 48 h | 310,000 compounds, 5.9% hits
#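 Compounds are pin-transferred into medium, infected erythrocytes (2% hematocrit, 0.1% parasitemia final) are added, and plates sit one parasite generation at 37 C in 5% CO2. Detection reagent is then added and luminescence measured.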
# HCV inh = HCV inhibition; Huh7.5.1 HCVcc-Cre infection, luciferase reporter, 44 h; Potency, µM (series often up to 41.8 µM), hits mostly inhibitors; 340,000 compounds, 3.4% hits; AID 651820
#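 After 44 h co-culture of compound, cells and HCVcc-Cre (~0.5 moi), substrate is added for 15 min at room temperature and luciferase measured over 15 sec. Cells were seeded at 1,000/well and pre-cultured 4 h.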
# AmpC inh no detg = blocks E. coli AmpC beta-lactamase in detergent-free assay; Potency, µM (doses to about 57.1 µM), usual class: inhibitors; AID 485341; 330,000 compounds, 0.52% hits; AmpC nitrocefin hydrolysis, absorbance 480 nm, 0.0001% Triton; P00811; note: nearly all actives have a fitted effect of over 20% in size
#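 AmpC (5.3 nM in the dispensed reagent) in 20 mM phosphate pH 7.0 with 0.01% (detergent screen) or 0.0001% Triton X-100 was preincubated with compounds for 15 min at room temperature. Nitrocefin was then added from an 800 uM solution, and hydrolysis was followed at 480 nm.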
# Pf growth 96h = P. falciparum growth inhibition at 96 hours. 320,000 compounds, 6.9% hits. P. falciparum luciferase reporter growth, 96 h. Potency, µM (top dose mostly 28.7 µM), usual class: inhibitors
#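 Readout is luminescence from an integrated firefly luciferase in P. falciparum. Red cells, 2% hematocrit and 0.05% parasitemia final, were cultured with compound through two parasite generations (96 hours) at 37 C, 5% CO2.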
# Numbers stand for hits; – = inactive; ? = inconclusive; · = no result given; [ ] = remark or other dose. Most compounds without a hit are left out; they make up all but 11% or so of the library. Calls come from the whole dose curve; as a rule, active = well fitted curve in the direction sought with a large enough effect; inconclusive = small, poorly fitted or top-dose-only effect, or another doubt; inactive = no such curve, though single readings can be large; an effect the other way counts as inactive or inconclusive.
SMILES,AMA1-RON2 inh,AmpC detergent,Pf growth 48h,HCV inh,AmpC inh no detg,Pf growth 96h
CC(C)C(=O)NC(c1ccccc1)c1cc([N+](=O)[O-])c2cccnc2c1O (stereo not drawn),?,?,–,?,–,0.37µM
COc1ccc2c(c1)c(C)cc[n+]2Cc1ccccc1,–,?,?,–,–,–
CCOC(=O)c1[nH]c2c(c1C)C(=O)CC(c1ccc(OCC)c(OC)c1)C2 (stereo not drawn),–,–,·,?,–,–
CCC(=O)N1c2ccccc2CC1C(=O)NCc1ccc(CC)cc1 (stereo not drawn),·,–,·,·,·,·
CN(C(=O)COC(=O)C12CC3CC(CC(C3)C1)C2)c1c(N)n(Cc2ccccc2)c(=O)[nH]c1=O,–[11.6 µM],–,–,–,–,–
CN1CCN(C2=C(NS(=O)(=O)c3cccs3)C(=O)c3ccccc3C2=O)CC1,–,–,?,11.2µM,–,?
CCOC(=O)c1c(NC(=O)COC(=O)c2ccc(NC(=O)CC#N)cc2)sc(C(=O)NC)c1C,–,–,13.1µM,?,–,–
O=C(CSCc1c(F)cccc1Cl)NCc1cccnc1,–,?,–,–,–,?
CCCCn1cc(S(=O)(=O)c2cc(C)ccc2C)c(=O)c2cc(F)c(N3CCC(C)CC3)cc21,·,–,·,·,·,·
COc1cccc(OC)c1OCC(C)CNCC1CCCO1 (stereo not drawn),–,–,–,1µM,–,?
CCCCOc1ccc(S(=O)(=O)Nc2ccc(-c3ccc(N4CCCCC4)nn3)cc2)cc1,·,–,·,·,·,·
COC(=O)Cc1ccc(NC(=S)N2CCCC(CO)C2)cc1 (stereo not drawn),–,–,14.7µM,–,–,–
COc1ccc(CNC(=O)COc2cc3c(c4oc(=O)cc(C)c24)CCC(C)(C)O3)cc1OC,–,–,10µM,6.3µM,–,7.4µM
Cn1c(=O)oc2cc(S(=O)(=O)N3CCC(C(=O)N4CCN(c5ccc(Cl)cc5)CC4)CC3)ccc21,·,–,·,·,·,·
COc1ccc([C@]23Cc4cc(OC)c(OC)cc4C(O2)c2c(c4ccccc4oc2=O)O3)cc1,·,–[22.9 µM],–[5.75 µM],·,–[11.4 µM],?
O=C1CN(C(=O)COc2ccc(Cl)cc2)C(c2ccccc2)c2cc(Br)ccc2N1 (stereo not drawn),·,–,·,·,·,·
O=c1c(C=NCCN2CCNCC2)c(O)n(C2CCCCC2)c(=O)n1C1CCCCC1,–,–,13µM,?,–,?
CCCc1[nH]nc2c1C(c1ccc(OCCN3CCOCC3)c(OC)c1)C(C#N)=C(N)O2 (stereo not drawn),–,–,–,–,–,–
CCOC(=O)c1ccc(N2N=C(C)/C(=C/C=C/c3ccco3)C2=O)cc1,–,–,–,–,–,13.1µM
C=CCOc1ccccc1CNCc1cccnc1,–,–,–,–,–,–
Cc1ccc[n+](CC(=O)Nc2ccc(N(C)C)cc2)c1,–,–,–,–,–,5.22µM
CCCCC(=O)Nc1cccc(NC(=O)c2ccc3c(c2)OCO3)c1,–,–,–,2.82µM,–,–
COc1ccc2c(C=O)c[nH]c2c1,–,–,–,–,–,8.3µM
FC(F)(F)c1ccc(CN2C[C@@H]3C(c4ccccc4)C4(c5cccnc5)CC3(C4)[C@H]2c2ccccc2)cc1 (stereo partly drawn),–,–,2.33µM,–,–,3.29µM
O=C1CCN(CCc2ccccc2)CCN1[C@H](CSc1ccccc1)Cc1ccccc1,–,–,?,–,–,?
COC(=O)c1ccc(NC(=S)NCCc2cccc(C)c2)cc1,–,–,?,22µM,–,?
CCOc1ccc(NC(=O)c2ccc3c(c2)N(Cc2ccc(F)cc2)C(=O)CS3=O)cc1 (stereo not drawn),–,?,10µM,–,?,?
CCCCC(NC(C)=O)c1nc2ccccc2[nH]1 (stereo not drawn),–,–,–,–,40µM,–
COc1ccc(-n2nc(C(=O)N3CCCCC3C)c3c4ccccc4n(C)c3c2=O)cc1Cl (stereo not drawn),·,–,·,·,·,·
COc1cc2c(cc1NCc1ccc3c(c1)OCO3)oc1ccccc12,32µM,–,–,?,–,–
